# Measurements from PubChem BioAssay AID588458 (Sanford-Burnham Center for Chemical Genomics, 2011).
# About 3,000 (0.83%) of roughly 360,000 compounds were called active. The sample as a whole holds a higher share of actives than the screen did. A number with no mark means an inactive call. Cut-off read from the data, not from the text of the source: active = inhibition above about 50%; inactive = the rest.
# Biological target: DNA (cytosine-5)-methyltransferase 1 (Homo sapiens) (UniProt P26358)
# Experiment: inhibition of DNA methyltransferase DNMT1 – biochemical, molecular beacon, fluorescence, HinP1I cleavage, uHTS, primary screen (AID 588458)
# Conditions: at 10 µM, active compounds read high
# Chain of DNA (cytosine-5)-methyltransferase 1 (Homo sapiens) (P26358 504-1616 limits assumed): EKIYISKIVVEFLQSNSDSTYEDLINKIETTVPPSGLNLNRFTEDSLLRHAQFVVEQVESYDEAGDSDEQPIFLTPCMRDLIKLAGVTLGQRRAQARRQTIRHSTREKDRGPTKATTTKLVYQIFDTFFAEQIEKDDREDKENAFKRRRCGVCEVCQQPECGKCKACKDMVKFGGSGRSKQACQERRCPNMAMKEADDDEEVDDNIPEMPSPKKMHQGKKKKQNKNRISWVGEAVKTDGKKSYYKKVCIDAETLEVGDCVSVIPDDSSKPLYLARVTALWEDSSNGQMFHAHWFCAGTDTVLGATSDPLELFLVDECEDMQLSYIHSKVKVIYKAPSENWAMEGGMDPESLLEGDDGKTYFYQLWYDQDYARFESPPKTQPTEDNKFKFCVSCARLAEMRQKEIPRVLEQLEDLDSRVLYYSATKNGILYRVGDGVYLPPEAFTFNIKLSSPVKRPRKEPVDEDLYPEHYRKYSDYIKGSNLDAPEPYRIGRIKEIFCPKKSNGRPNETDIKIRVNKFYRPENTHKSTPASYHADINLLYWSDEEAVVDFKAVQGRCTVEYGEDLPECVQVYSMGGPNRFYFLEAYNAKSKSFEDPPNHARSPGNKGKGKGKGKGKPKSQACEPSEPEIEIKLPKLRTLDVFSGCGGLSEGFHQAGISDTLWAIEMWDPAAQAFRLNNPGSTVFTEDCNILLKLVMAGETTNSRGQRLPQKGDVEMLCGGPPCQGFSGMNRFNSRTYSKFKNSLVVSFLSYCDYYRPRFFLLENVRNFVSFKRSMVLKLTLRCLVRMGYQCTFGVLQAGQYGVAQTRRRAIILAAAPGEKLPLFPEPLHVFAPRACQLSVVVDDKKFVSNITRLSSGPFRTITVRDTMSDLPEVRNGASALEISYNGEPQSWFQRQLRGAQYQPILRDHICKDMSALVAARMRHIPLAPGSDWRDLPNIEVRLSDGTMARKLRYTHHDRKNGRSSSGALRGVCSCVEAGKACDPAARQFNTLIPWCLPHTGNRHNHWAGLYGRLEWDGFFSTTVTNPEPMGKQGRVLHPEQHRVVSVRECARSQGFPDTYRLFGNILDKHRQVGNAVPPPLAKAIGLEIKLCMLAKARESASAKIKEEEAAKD
row,Compound,inhibition (reported as % activation of signal)
1,O=C(Nc1nnc(C2COc3ccccc3O2)o1)c1ccc(F)cc1 (stereo not given),2.41%
2,Cc1nn(C)cc1CNC(=O)Nc1ccc(Cl)cc1,-5.06%
3,O=c1cc(CN2CCCCCCC2)c2c(ccc3ccccc32)o1,-0.34%
4,CC(=O)NCCc1ccc(S(=O)(=O)N(C)C2CCS(=O)(=O)C2)cc1 (stereo not given),0.81%
5,Cc1ccc(-n2c(=O)cc(N3CCN(Cc4ccccc4)CC3)[nH]c2=O)cc1,-5.41%
6,COc1ccccc1CCNC(=O)C1CCN(C(=O)/C=C/c2ccccc2)CC1,-0.55%
7,CC1(C)CC(=O)C(C2c3ccccc3S(=O)(=O)c3ccccc32)C(=O)C1,1.21%
8,S=C(NCCCc1ccccc1)Nc1ccc(Br)cc1,6.06%
9,CCOc1ccccc1C1NC(=O)NC(C)=C1C(=O)OCc1ccco1 (stereo not given),-2.52%
10,CCc1nnc(NC(=O)c2cc(S(=O)(=O)N3CCN(CC)CC3)ccc2Cl)s1,1.36%
11,CCc1nc2c(OCCOc3ccc(F)cc3)cccn2c1N(C)C(=O)c1ccccc1F,-4.23%
12,CCCCC(=O)Nc1c2c(nn1-c1ccc([N+](=O)[O-])cc1)CS(=O)(=O)C2,0.28%
13,CC/C=C/C(=O)N1CC2(CC(c3cccc(NC(=O)CC)c3)=NO2)C[C@H]1C(N)=O (stereo not given in full),5.63%
14,C=CC1=C(C(=O)O)N2C(=O)[C@@H](NC(=O)/C(=N\OCC(=O)O)c3csc(N)n3)[C@H]2SC1,81.2% (active)
15,CCN(CCn1cccn1)Cc1nc(-c2ccc(C(=O)OC)cc2)no1,-5.27%
16,COc1cccc(C(=O)Nc2ccc(N3CCCC3)cc2)c1,91.3% (active)
17,CN=C1C=C/C(=N/N=c2\ccn(O)cc2C)C=C1C,-3.81%
18,OCC[C@H]1C[C@H](O)[C@@H](O)[C@]2(CCCCO2)O1,5.49%
19,CC1=C(C(=O)N2CCOCC2)CC(CC(=O)NCc2cccs2)C(=O)N1CCCN1CCCC1=O (stereo not given),6.83%
20,Cc1cc2nc(-c3ccc(Cl)cc3)c(Cc3cccc(F)c3)n2c(C)c1Br,37.2%
21,COc1ccc(-n2c(SCC(=O)Nc3sc4c(c3C#N)CCCC4)nnc2-c2ccc(O)cc2)cc1,67.7% (active)
22,COc1cc(NC(=S)NNC(=O)CC(C)C)c(OC)cc1Cl,-0.35%
23,Cc1ccccc1NC(=O)Cn1c(=O)n(CC2CCCO2)c(=O)c2ccccc21 (stereo not given),1.1%

row,Compound,inhibition (reported as % activation of signal)
1,COCC(=O)N(C)[C@H]1C[C@H]2c3cc(Oc4ccccc4C)ccc3CCN2C(=O)[C@H]1[C@H](C)O,-0.44%
2,Cc1ccc(Cc2cncc(O)c2)cc1S(=O)(=O)O,50.3% (active)
3,COc1ccc(NC(=O)CCCC(=O)c2ccccc2)cc1,0.13%
4,CC(C)n1ncc2c(C(=O)N3CCN(Cc4cccs4)CC3)cc(C3CC3)nc21,2.36%
5,CCCCC(=O)N/N=C(\C)CC(=O)Nc1cc(Cl)ccc1OC,2.33%
6,COc1cc(F)ccc1-c1cc(C(=O)NCC2CCCCC2)[nH]n1,-0.63%
7,O=C(COC(=O)c1ccc(F)cc1F)Nc1ncccn1,67.4% (active)
8,NNc1cccc(C=Cc2ccccc2)cc1=O,75.5% (active)
9,C=CCNC(=O)COC(=O)CNC(=O)c1cc(Cl)cc([N+](=O)[O-])c1,6.93%
10,CCOC(=O)c1c(C)[nH]c2c1-c1ccccc1C(=O)C2=O,93.5% (active)
11,CCCN1Cc2cccc(C(=O)NCc3ccccc3)c2C1=O,0.1%
12,O=C(NNC(=O)c1ccc(Cl)nc1)c1ccc(Br)cc1,5.15%
13,O=C(CN1C(=O)c2cccnc2Oc2ccc(Cl)cc21)NCCc1ccccc1,-0.09%
14,CC(C)(C)NC(=O)CSC(=Nc1ccccc1F)NC#N,52.8% (active)
15,NC(CSC1(c2ccccc2)c2ccccc2-c2ccccc21)C(=O)O (stereo not given),38.3%
16,Cc1cc(C)cc(OCC(=O)Nc2ccc(N3CCOCC3)cc2N2CCOCC2)c1,-5.22%
17,COc1cccc2cc(C(C)N(CCCN3CCOCC3)C(=O)Nc3ccc(Cl)cc3)oc12 (stereo not given),0.19%
18,CCNC(=O)C1CCCN(C(=O)c2ccc(OC)cc2OC)CC1 (stereo not given),-0.58%
19,COCCNC(=O)CN(Cc1ccco1)C(=O)CCC(=O)Nc1nccs1,0.73%
20,COc1cccc(N2CCN(C(=O)C3CCCN(S(=O)(=O)c4cnc[nH]4)C3)CC2)c1 (stereo not given),-15.4%
21,Cc1ccc(/C=C/C(=O)Nc2cc(S(=O)(=O)N3CCCCCC3)ccc2OCC(F)(F)F)o1,-10.7%
22,COc1cc(-c2nnc(NC(=O)C3=COCCO3)o2)cc(OC)c1OC,0.63%
23,CCn1ccnc1CNC(=O)CC1C(=O)NCCN1Cc1ccc(F)cc1Cl (stereo not given),-0.81%

row,Compound,inhibition (reported as % activation of signal)
1,O=C(NNc1c2ccccc2nc2ccccc12)c1cc2ccccc2cc1O,-19.2%
2,COc1ccc(CC(=O)Nc2ccc(-c3nnc(-c4ccccc4)o3)cc2)cc1,63.9% (active)
3,CN(Cc1nc2ccc(F)cc2[nH]1)Cc1nc(CC2CC2)no1,52.1% (active)
4,CCC1(C)Cc2c(sc3[nH]c(=S)n(Cc4ccccc4)c(=O)c23)CO1 (stereo not given),-3.04%
5,COC(=O)COc1ccc2c(c1C)O/C(=C\c1ccco1)C2=O,-2.61%
6,COc1ccccc1NC(=O)Nc1nnc(Cc2ccc(F)cc2)s1,9.56%
7,O=C(CCN1C(=O)C2C3C=CC(C3)C2C1=O)Oc1ccc2ccccc2c1 (stereo not given),-3.47%
8,C=C(C)C(=O)Nc1cccc(C2=NOC3(C2)C[C@H](C(N)=O)N(C(=O)C(c2ccccc2)c2ccccc2)C3)c1 (stereo not given in full),98.1% (active)
9,C=CC1=C(C(=O)O)N2C(=O)[C@@H](NC(=O)/C(=N/OCC(=O)O)c3csc(N)n3)[C@H]2SC1,-43.7%
10,O=C(Nc1ccnn1C1CCN(Cc2cccc(OCCO)c2)CC1)C1CCCC1,-0.78%
11,CCOC(=O)C1(Cc2ccc(Cl)cc2)CCN(C(=O)C2=NNC(=O)CC2)CC1,-1.13%
12,COc1ccc(CCNC(=O)C(=O)NCC2OCCN2S(=O)(=O)c2ccc(OC)c(C)c2)cc1 (stereo not given),-5.69%
13,Cc1cc([N+](=O)[O-])ccc1NS(=O)(=O)c1ccccc1,3.46%
14,O=C(NC(Cc1ccccc1)C(=O)O)/C(=C\c1ccccc1)NC(=O)c1ccco1 (stereo not given),-3.34%
15,COc1ccccc1OC(C)C(=O)Nc1ccc(S(=O)(=O)Nc2nccs2)cc1 (stereo not given),0.4%
16,CC1CCN(C2=NC(=O)/C(=C/c3cn[nH]c3-c3ccccc3)S2)CC1,-3.21%
17,COc1cc(CC(=O)N2CCC(n3nccc3NC(=O)C3CC3)CC2)cc(OC)c1OC,0.88%
18,c1ccc2cc3[nH]c(CN4CCCCC4)nc3cc2c1,83.2% (active)
19,O=C(COC(=O)c1ccncc1)c1ccccc1,-0.53%
20,CC1CCN(CCCNC(=O)CN2C(=O)CSc3ccc(S(=O)(=O)N4CCCCC4)cc32)CC1,0.73%
21,O=C(NCc1ccco1)c1cnn2c(C(F)(F)F)cc(-c3ccco3)nc12,-0.51%
22,Cc1nn(C)cc1N1C(=O)c2cccc3c(N)ccc(c23)C1=O,65% (active)
23,C[C@@H]1CN([C@H](C)CO)C(=O)CCCn2cc(nn2)CO[C@H]1CN(C)S(C)(=O)=O,2.33%

row,Compound,inhibition (reported as % activation of signal)
1,CC1(C)CC(=O)C(C=NCCC2=CCCCC2)=C(O)C1,6.68%
2,CC(C)Oc1ccc(S(=O)(=O)N2CCOCC2)cc1NC(=O)C1CCCC1,4.21%
3,CCc1ccc(NC(=O)CS(=O)CC(=O)N2CCN(c3ccccc3F)CC2)cc1 (stereo not given),1.59%
4,Cc1ccc(S(=O)(=O)N2CCN=C2SCc2c(F)cccc2Cl)cc1,-1.13%
5,O=C(O)C(c1ccccc1)N1C(=O)/C(=C\c2ccc(-c3cccc(Cl)c3)o2)SC1=S (stereo not given),79.8% (active)
6,O=C(CO/N=C/c1ccccc1O)NNC(=O)c1ccccc1Cl,-2.54%
7,CCOc1cc(CN2CCCC(CO)(Cc3ccc(F)cc3F)C2)ccc1OC (stereo not given),60.8% (active)
8,CC1CCN(C(=O)COC(=O)CCC(=O)c2cccs2)CC1,0.68%
9,COc1ccc(Cc2nnc(NC(=O)Cc3cccs3)s2)cc1,113% (active)
10,Cc1ccc(CNC(=O)CSc2nnc3c(n2)[nH]c2ccc(F)cc23)cc1,57.3% (active)
11,Cc1cc(C)n2nc(C(=O)N(C)C(c3ccccc3)c3ccccc3)nc2n1,2.32%
12,Cc1noc(C)c1COC(=O)COc1ccc(-c2ccccc2)cc1,-6.7%
13,Nc1c(C(=O)O)cnn1-c1ccccc1,-0.06%
14,CN(Cc1ccccc1)C(=O)COC(=O)c1ccccc1Nc1ccccc1,-16.6%
15,Cc1ccccc1CC1(CO)CCCN(Cc2ccc3c(c2)OCCO3)C1 (stereo not given),-0.5%
16,N#CC(C#N)=CN=c1ccn(Cc2ccc(Cl)cc2Cl)cc1,-4.93%
17,Cc1cc(=O)oc2cc(OCC(=O)Nc3nnc(C4CC4)s3)ccc12,-3.06%
18,CC(C)C(NC(=O)c1c(F)cccc1F)C(=O)NCc1ccncc1 (stereo not given),1.21%
19,CN(Cc1ccccc1)C(=O)CCC1CCN(C(=O)c2ccco2)CC1,0.12%
20,CSc1nc(-c2ccco2)nn1C(=O)c1ccccc1Cl,4.2%
21,COc1ccc(-c2[nH][nH]c(=O)c2NC(=O)c2ccc([N+](=O)[O-])cc2)cc1,-19.5%
